# HT1080NT lethal: qHTS for induction of synthetic lethality in tumor cells producing 2HG: qHTS for the HT-1080-NT fibrosarcoma cell line. HT-1080-NT fibrosarcoma viability, CellTiter-Glo ATP luminescence, 48 h. Potency, µM (series often up to 46.1 µM), for inactives: at the highest dose activity, negative = less viability, hits mostly cytotoxic. hit rate 1.6% among 360,000. AID 686970, 2013;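 note: NT is the 2HG producing partner of a matched IDH1 knockdown line; 0% = DMSO-treated cells and -100% = media-only wells without cells; nearly all actives have a fitted effect of over 55% in size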
#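 Viability by CellTiter-Glo luminescence after 48 h compound exposure at 37C of HT-1080-NT cells (750/well, RPMI, 5% FBS). % activity scaled between DMSO wells and medium-only wells, then curve-fitted and categorized by curve class.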
# HT1080 IDH1KD tx: qHTS for induction of synthetic lethality in tumor cells producing 2HG: qHTS for the HT-1080-IDH1KD cell line; HT-1080 IDH1 knockdown viability, ATP luminescence, 48 h; Potency, µM (titrated, usually from 46.1 µM), for inactives: at the top dose activity, negative = toxicity, usual class: cytotoxic; hit rate 2% among 360,000; AID 686971, 2013;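 note: 0% = DMSO wells and -100% = cell-free medium wells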
#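 Using the IDH1-knockdown HT-1080 line run in the same batch and compound series as the NT line, viability after 48 h at 37 °C was determined by CellTiter-Glo luminescence and expressed as % activity.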
# SW480 rerep: A quantitative high throughput screen for small molecules that induce DNA re-replication in SW480 colon adenocarcinoma cells | AID 624297, 2012 | hit rate 1.8% among 340,000 | Potency, µM (titrated, usually from 46.1 µM), for the others: at the highest dose re-replication activation, actives largely listed as activators | SW480 DNA re-replication, Hoechst DNA content imaging, 48 h; note: % of control where 0% means no effect; nearly all actives have a fitted effect of over 55% in size
#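 SW480 cells exposed to compounds for 48 hr at 37 C, 5% CO2, then Hoechst-stained 40 min. Nuclear DNA content imaged by fluorescence scanning (405 nm excitation, 500-530 nm emission); re-replication scored as increased high-intensity nuclei.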
# KB-3-1 tox: qHTS assay for MDR1-selective chemotherapeutics: Primary screen using the parental adenocarcinoma cell KB-3-1; Potency, µM (titrated, usually from 46.1 µM), actives largely listed as cytotoxic; hit rate 1.4% among 400,000; KB-3-1 viability, CellTiter-Glo ATP luminescence, 72 h; note: % is set by controls: 0 for no effect and ±100 for the full control effect; nearly all actives have a fitted effect of over 60% in size
#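 Luminescent ATP read-out (CellTiter-Glo) measures survival of drug-naive KB-3-1 cells after 72 h compound exposure at 37 °C. Titration series was screened from lowest to highest concentration, with DMSO vehicle plates as background controls.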
# MCF10A rereplic: A quantitative high throughput screen for small molecules that induce DNA re-replication in MCF 10a normal breast cells | MCF 10A DNA re-replication, Hoechst nuclear intensity, 48 h | Potency, µM (doses to about 46.1 µM), for inactives: at the top dose activity, positive = re-replication, actives largely listed as activators | hit rate 2.9% among 350,000; note: % of control where 0% means no effect; nearly all actives have a fitted effect of over 50% in size
# KB-V1 MDR tox: qHTS assay for MDR1-selective chemotherapeutics: Primary screen using the drug-selected MDR subline cells KB-V1; KB-V1 MDR cells viability, CellTiter-Glo, 72 h; Potency, µM (series often up to 46.1 µM), usual class: cytotoxic; hit rate 3.4% among 400,000; AID 1347076, 2019; note: % is set by controls: 0 for no effect and ±100 for the full control effect; nearly all actives have a fitted effect of over 60% in size
#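 Cells of the MDR subline KB-V1 are plated, dosed with compound at multiple concentrations, and incubated 72 h at 37 degrees C; CellTiter-Glo is then added and luminescence read after 10 min.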
# * marks the source's active call; other numbers are inactive results; i = inactive; ? = inconclusive; nt = no result shown; [ ] = another dose, or the depositor's remark. Sampled rows, rich in hits. Any-hit rate of the full collection: about 7.9%. Calls come from the whole dose curve; as a rule, active = well fitted curve in the direction sought with a large enough effect; inconclusive = small, poorly fitted or top-dose-only effect, or another doubt; inactive = no such curve, though single readings can be large; an effect the other way counts as inactive or inconclusive. Potency is the fitted concentration of half-maximal effect.
SMILES,HT1080NT lethal,HT1080 IDH1KD tx,SW480 rerep,KB-3-1 tox,MCF10A rereplic,KB-V1 MDR tox
CCCN1CCN(CCCNC(=S)Nc2ccc3nc(N4CCN(CC)CC4)cc(C)c3c2)CC1,-2.4%,-3.9%,2.7%,i,15.7%,?
O=C1c2cccc3cccc(c23)C(=O)N1CCCn1ccnc1,2.3%,-1.5%,-8.2%,i,2.0%,i
COC(=O)c1ccc(C(=O)OC)c(NC(=O)CSc2nc(-c3ccco3)cc(C(F)(F)F)n2)c1,11.5%,6.7%,-2.4%,i,-2.7%,i
CCOc1ccccc1NC(=O)c1sc2nc(C)cc(C)c2c1N,nt,nt,nt,i,nt,i
Cc1ccc(O)c(C(=O)c2cc(C(=O)NCCc3ccccc3)c(=O)n(CCc3ccccc3)c2)c1,8.0%,1.1%,?,i,?,i
C/C(=N\NC(=O)c1c(C)nc2ccccn12)c1ccc(N2CCOCC2)cc1,9.0%,1.1%,-1.2%,i,-1.6%,i
O=C1CC(c2cccs2)c2cc3c(cc2N1)OCCO3 (configuration not stated),-39.7%,-8.6%,4.0%,i,18.4µM*,i
Fc1ccc(OCCOCCN2CCNCC2)cc1,3.3%,2.9%,-4.2%[9.22 µM],i,1.7%,i
COc1cc(C(=O)N/N=C/c2ccsc2C)cc(OC)c1OC,0.92µM*,0.581µM*,0.651µM*,0.651µM*,?,0.581µM*
O=C(Nc1ccc(CN2CCOCC2)cc1)c1ccc(-c2ccc(Cl)cc2Cl)o1,14.6µM*,?,?,i,?,i
CCN(C[C@H]1N[C@@](Cc2ccccc2)(C(=O)OC)[C@H]2C(=O)N(C)C(=O)[C@@H]12)C(=O)c1ccc(F)cc1,20.7%,18.7%,-2.3%[9.22 µM],i,0.82µM*,i
CC(C)C[C@H]1CNC(=S)N1C[C@H]1CCCN1C[C@H](CC(C)C)N1C[C@H](Cc2ccc(O)cc2)N(CC2CCCCC2)C1=S,18.4µM*,20.6µM*,nt,?,nt,16.4µM*
CSc1ccccc1NC(=O)CSCc1nc2sc(C)c(C)c2c(=O)[nH]1,2.4%,2.7%,-25.6%,i,2.31µM*,i
COc1ccc(S(=O)(=O)N2CCCCCC2)cc1C(=O)N(C)Cc1ccc(F)cc1,-5.8%,-7.5%,-57.0%,i,-9.5%,i
COc1ccc(CC(N)c2csc(NC(=O)c3ccc(F)cc3)n2)cc1 (configuration not stated),20.6µM*,?,nt,i,nt,i
Cc1ccc(OCC(=O)NC(=S)Nc2cccc(NC(=O)c3ccccc3)c2)cc1,6.3%,-0.4%,2.4%,i,14.6µM*,i
O=C(N/N=C/c1ccc(Cl)cc1Cl)c1cccc(N2CCCC2=O)c1,-4.2%,-8.1%,-101.9%,i,-5.4%,i
COc1ccc(C(=O)Nc2ccc3ccccc3c2)cc1OC,-0.1%,13.6%,-0.9%,i,10.6%,i
CCn1ccnc1C(O)c1ccccc1OC (configuration not stated),-2.4%,3.3%,18.4µM*,i,13µM*,i
C=CCOc1cccc(C2/C(=C(/O)c3ccc(Cl)cc3)C(=O)C(=O)N2CCN2CCOCC2)c1 (configuration not stated),-1.1%,-4.8%,5.9%,i,23.2%,i
O=C(CCNc1cc(Cl)cc(Cl)c1)c1cccs1,1.9%,0.0%,1.4%,i,23.1µM*,i
CC(C)Oc1ccc(C(CC(=O)NCCCN(C)C)c2ccc(F)cc2)cc1 (configuration not stated),-16.7%,-19.2%,-3.3%,i,14.8%,i
CCCN(C(=O)COC(=O)CCC(=O)c1ccccc1)c1c(N)n(Cc2ccccc2)c(=O)[nH]c1=O,-9.6%,-2.2%,nt,i,nt,?
CCC(C)NC(=O)c1ccccc1NC(=O)c1ccc(CSc2ccccc2)cc1 (configuration not stated),4.1%,1.1%,4.1%,i,?,11.6µM*

# Screening data from PubChem BioAssay.
